Among all 16,000 compounds or so, about 4,000 (25%) were called active. Another 26% or so got no clear call; they are omitted. Calls follow the shape of the dose curve; as a rule, active = well fitted curve in the direction sought with a large enough effect; inconclusive = small, poorly fitted or top-dose-only effect, or effect the other way; inactive = no such curve, though single readings can be large or run the other way. The list is a sample of the results. Some structures have more than one record in an assay (separate samples or runs), and their calls can disagree.
% is scaled to controls: 0 for no effect and ±100 for the full control effect.

For this experiment, the target named is Cytochrome P450 2C9 (Homo sapiens) (UniProt P11712). As to the kind of experiment: Cytochrome panel assay with activity outcomes. The settings on record: recombinant CYP, pro-luciferin dealkylation, luminescence, p450-cyp2c9; series mostly up to 57.1 µM; activity, negative = inhibition: at the top concentration.
Chain of Cytochrome P450 2C9 (Homo sapiens) (P11712 whole entry, looked up): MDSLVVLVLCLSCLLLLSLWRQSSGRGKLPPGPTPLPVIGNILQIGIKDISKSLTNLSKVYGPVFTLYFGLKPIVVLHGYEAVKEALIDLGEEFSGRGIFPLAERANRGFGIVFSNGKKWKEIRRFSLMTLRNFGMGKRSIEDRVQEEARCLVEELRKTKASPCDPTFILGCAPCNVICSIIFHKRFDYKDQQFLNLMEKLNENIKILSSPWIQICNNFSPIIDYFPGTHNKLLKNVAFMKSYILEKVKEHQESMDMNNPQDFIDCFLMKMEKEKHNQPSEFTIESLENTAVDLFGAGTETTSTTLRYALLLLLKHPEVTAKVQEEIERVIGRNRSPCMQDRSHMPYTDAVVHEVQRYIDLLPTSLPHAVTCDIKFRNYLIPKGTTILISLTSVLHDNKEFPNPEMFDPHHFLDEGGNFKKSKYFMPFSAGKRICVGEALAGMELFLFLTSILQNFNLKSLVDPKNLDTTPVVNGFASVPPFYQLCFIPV
Take `COc1ccc(CCC(C)NC2C3CC4CC(C3)CC2C4)cc1` (stereo not given): the “activity, negative = inhibition” value was -9.44% (inactive).

Turning to `Cn1c(=S)c2[nH]c(SCCN3C(=O)c4ccccc4C3=O)nc2n(C)c1=O`, the activity, negative = inhibition was -3.8% [at 11.4 µM] (inactive). In the case of `COc1ccccc1CNc1ncncc1-c1cccc(NS(C)(=O)=O)c1`, the activity, negative = inhibition was -27.7% [at 2.29 µM] (inactive).

With `CC1=C(\C=C/C(C)=C/C=C\C(C)=C\C(=O)O)C(C)(C)CCC1`, the AC50 was 10 µM (active) and inactive.

As to `COC(=O)N1CCC2(CC1)CN(C(=O)Nc1cccc(C#N)c1)C2`, the AC50 result was “inactive”.

As to `O=c1c(-c2ccc(Cl)cc2)nc2cnc(N3CCNCC3)nc2n1Cc1ccc(F)cc1`, the half-maximal activity concentration (AC50) was 25.1 µM (active).

In the case of `NCCCC(=O)O`, the “activity, negative = inhibition” value is -2.69% (inactive).

Turning to `COc1ccc(Oc2ncc3nc(CCc4ccccc4)c(=O)n(C)c3n2)cc1`, the AC50 was 10 µM (active).

For `O=c1c2ccccc2c(-c2ccccc2)nn1Cc1ccc(Cl)cc1`, the half-maximal activity concentration (AC50) was 8.91 µM (active).

`CCC(=O)O[C@@H]1[C@H](C)O[C@H](O[C@H]2[C@@H](N(C)C)[C@H](O)[C@@H](O[C@@H]3[C@@H](CC=O)C[C@@H](C)[C@@H](O)/C=C\C=C/C[C@@H](C)OC(=O)C[C@@H](OC(=O)CC)[C@H]3OC)O[C@H]2C)C[C@]1(C)O`: the AC50 entry is “inactive”.

For the compound `N#Cc1cccc(NC(=O)N2CCCC3(CCN(C(=O)c4ccco4)CC3)C2)c1`, the AC50 is 3.98 µM (active).

As to `CCCCOC(=O)Nc1nc2ccccc2s1`, the “activity, negative = inhibition” value is 4.29% (inactive).

Turning to `O=c1c2c(n3cnnc3n1-c1ccccc1)-c1ccccc1CC21CCCCC1`, the “activity, negative = inhibition” value is -19.1% (inactive).

As for `Cc1cc(N2CCOCC2)nc2ccc(Cc3ccc4nc(N5CCOCC5)cc(C)c4c3)cc12`, the AC50 is 3.98 µM (active).

Turning to `O=c1nc2ccccc2c2n1C[C@H](CN1CCN(c3ccccc3)CC1)N2`, the “activity, negative = inhibition” value is 12.7% (inactive).

For the compound `CCCCS(=O)(=O)NC1=NCN(Cc2ccco2)CN1`, the “activity, negative = inhibition” value was -14.9% (inactive).

`Nn1nnc2ccccc21`: the “activity, negative = inhibition” value is -7.08% (inactive).

As to `O=C(c1ccco1)N1CCC[C@@]2(CCN(Cc3nccs3)C2)C1`, the “activity, negative = inhibition” value was -3.46% (inactive).

Turning to `Clc1ccccc1C(Nc1cnccn1)Nc1cnccn1`, the activity, negative = inhibition is 1.92% [at 11.4 µM] (inactive).

Regarding `Nc1nc2c(ncn2COC(CO)CO)c(=O)[nH]1`, the AC50 result was “inactive”.

`Cc1ccccc1-c1cc(Nc2ccccc2)ncn1`: the activity, negative = inhibition was 20.2% [at 2.29 µM] (inactive).

Regarding `CCN(CC)S(=O)(=O)N1CCC(C(=O)NCc2ccc(C)cc2)CC1`, the “activity, negative = inhibition” value is -7.02% (inactive).

For `Cn1c(=O)c2[nH]c([C@@H]3CC(=O)C[C@H](c4nc5c([nH]4)c(=O)n(C)c(=O)n5C)N3)nc2n(C)c1=O`, the activity, negative = inhibition was 2.38% [at 11.4 µM] (inactive).

For the compound `CO[C@H]1COC(=O)C/C=C\[C@@H](C)[C@H](OC)COC(=O)CCC[C@@H]1C`, the activity, negative = inhibition was 9.38% [at 11.4 µM] (inactive).

Broadly, the AC50 is the concentration at which the activity in the assay is half-maximal.

In the case of `N#C/C(=C\c1ccc(Cl)cc1)c1nc2ncccc2[nH]1`, the AC50 was 7.08 µM (active).

With `COc1ccc(-c2ccc(=N)n(CCCC(=O)O)n2)cc1`, the AC50 is 3.16 µM (active).

For the compound `OCCNc1ncnc2nc[nH]c12`, the activity, negative = inhibition was -11.4% [at 11.4 µM] (inactive).

Consider `N#Cc1c(-c2ccccc2)ccnc1Oc1ccccc1`, for which the AC50 is 7.08 µM (active).

`O=C(O)C1CCN(c2ncccn2)CC1`: the “activity, negative = inhibition” value is -6.56% (inactive).

With `O=S(=O)(c1ccccc1)N1CCC[C@@]2(CCN(c3ccncc3)C2)C1`, the AC50 is 15.8 µM (active).

Consider `Cc1ccccc1-c1nc(N2CCNCC2)c2ccccc2n1`, for which the activity, negative = inhibition was 0.671% [at 2.29 µM] (inactive).

For the compound `Nc1nonc1-n1nncc1-c1ccccc1`, the “activity, negative = inhibition” value is -0.506% (inactive).

Turning to `CC1CCC(=NNC(=O)Cc2ccccc2)CC1` (stereo not given), the “activity, negative = inhibition” value was -15.6% (inactive).

Regarding `O=C1c2ccccc2C(=O)N1CC(=O)N1c2ccccc2CCc2ccccc21`, the concentration at half-maximal activity (AC50) was 3.55 µM (active).

As for `Cc1ccc(C2C(C(=O)c3sc(C)nc3C)=C(O)C(=O)N2CCN2CCOCC2)o1` (stereo not given), the “activity, negative = inhibition” value was 12.4% (inactive).

Turning to `CCOC(=O)Cc1csc(NS(=O)(=O)c2ccccc2)n1`, the concentration at half-maximal activity (AC50) is 5.01 µM (active).

On to `Cc1cnc(CNc2nc(-c3ccc(C(=O)N(C)C)cc3)nc3ccccc23)cn1`, for which the “activity, negative = inhibition” value is 6.85% [at 2.29 µM] (inactive).

With `CC(=O)N1CCC2(CC1)CCN(c1ccccn1)CC2`, the “activity, negative = inhibition” value was 11.7% (inactive).

Consider `O=C(/C(=C/c1ccc(Cl)cc1)c1nc2ccccc2[nH]1)c1ccccc1`, for which the AC50 was 0.631 µM (active).

As to `O=C1CCCC=C1[C@H](CCc1ccccc1)OC(=O)c1ccc(Br)cc1`, the AC50 was 3.16 µM (active).

In the case of `N#CC1(Nc2ccc(-c3ccc(NC4(C#N)CCCC4)cc3)cc2)CCCC1`, the activity, negative = inhibition was -5.08% [at 11.4 µM] (inactive).

For the compound `O=C(N/N=C/c1ccccn1)c1ccc(Br)o1`, the “activity, negative = inhibition” value was -46.8% (inactive).

For `O=C(CSc1nnc(-c2ccc(Cl)cc2Cl)n1C1CCCCC1)NC1CCS(=O)(=O)C1` (stereo not given), the “activity, negative = inhibition” value was -10.5% (inactive).

For the compound `C/C(=N\Nc1nnc(-c2ccccc2)c(-c2ccccc2)n1)c1cccc([N+](=O)[O-])c1`, the half-maximal activity concentration (AC50) was 20 µM (active).

As to `O=C(O)CCC(=O)N1CCC[C@H]1C(=O)O`, the “activity, negative = inhibition” value is 21.5% (inactive).

With `COc1ccc(-c2ccc(=O)n(CC(=O)Nc3nnc(C(C)C)s3)n2)cc1OC`, the AC50 is 14.1 µM (active).

`CCOC(=O)c1c(-c2ccccc2)cn2ccccc12`: the AC50 was 3.55 µM (active).

Consider `CCC(=O)Nc1c2c(nc3c1CCC3)CCCC2`, for which the “activity, negative = inhibition” value was -14.1% (inactive).

For the compound `COc1cccc(CNc2ccc(F)c(Cl)c2)c1O`, the concentration at half-maximal activity (AC50) is 2.82 µM (active).

Turning to `O=S(=O)(Nc1ccc2oc(-c3ccccc3)nc2c1)c1ccccc1`, the AC50 is 0.794 µM (active).
